Dicer processing: blocks human Dicer maturation of pre-miR-21 | Q9UPY3 | cat-ELCCA pre-miR-21 Dicer processing, chemiluminescence; hits give high values | z-score at 25 µM | 6% of 47,000 active | AID 1347074; in the data active = z-score above about 3, passing the limit was not always enough;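 note: higher signal means more uncleaved substrate so more Dicer inhibition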
Each line names hits and unclear results; the compound was inactive in the other large screens. This is one part of a sample in which hits are shown more often than they occur.

O=C(O)c1ccc(Oc2ccc([N+](=O)[O-])cc2)cc1C(=O)O	none
COc1ccc(C2Oc3ccccc3C3CC(c4cc(OC)ccc4O)=NN32)cc1 (centres undefined)	Dicer processing 9.8
CN1CCN(C(=O)CSc2nc(-c3ccccc3)cc(C(F)(F)F)n2)CC1	none
COC(=O)c1ccc(S(=O)(=O)NCCNc2cccc(C(F)(F)F)n2)n1C	none
CCOc1cccc2c1N(C(C)=O)C(C)(C)C(=S)C2=C1SC(C(=O)OC)=C(C(=O)OC)S1	none
COC(=O)C1=C(C)NC2=C(C(=O)CC(c3ccc(F)cc3)C2)C1c1cn[nH]c1-c1ccccc1 (centres undefined)	none
Cc1sc2nc(C)n(/N=C/c3ccc4c(c3)OCO4)c(=O)c2c1C	Dicer processing 6.4
Cc1cc(C)c2c(=O)[nH]c(SCC(=O)N3CCCCC3)nc2n1	Dicer processing 5.8
CC(C)=NN/C(N)=N/C(=S)Nc1ccccc1	Dicer processing 3.99
C=CCN1C(=O)C(=Nc2ccc(Cl)cc2)c2ccccc21	none
N#CCC(=O)N/N=C/c1ccc(-c2cc(C(F)(F)F)cc(C(F)(F)F)c2)o1	none
CCCCN(C)c1ncnc2c1sc1nc(C)c3c(c12)CC(C)(C)OC3	none
CCOC(=O)c1cnc(N2CCOCC2)nc1N	none
Cc1ccc(Br)cc1[N+](=O)[O-]	none
O=C1c2cccc3cccc(c23)C(=O)N1c1nc2ccccc2[nH]1	none
O=C1CC(c2cn(Cc3ccccc3)c3ccccc23)C(=O)N1c1ccc(O)cc1 (centres undefined)	Dicer processing 5.6
Cc1cc(=O)[nH]c(SCCOc2ccc(C)c(C)c2)n1	none
COC(=O)C1=C(C)N=c2s/c(=C/c3ccc4c(c3)OCO4)c(=O)n2C1c1ccccc1 (centres undefined)	none
COc1ccc2oc(C(=O)c3ccc(Cl)cc3)c(N)c2c1	none
CC1(C(=O)c2ccccc2)C2c3cc(Br)ccc3OC(=O)C21C(=O)NCc1ccccc1 (centres undefined)	Dicer processing 3.4
COc1ccc(-c2nnc(Nc3ccc4c(c3)ncn4C)c3ccccc23)cc1	none
Nc1nnc(SCC(=O)Nc2nncs2)s1	Dicer processing 3.1
COc1cccc(C2Oc3ccccc3C3CC(c4cc(OC)ccc4O)=NN32)c1 (centres undefined)	none
CCOC(=O)c1c[nH]c2c(C(=O)OCC)cccc2c1=O	none
O=C1CC(c2ccccc2)CC2=C1C(c1cccnc1)Nc1ccccc1N2 (centres undefined)	none
CC1=C(C(=O)OC(C)C)C(c2ccncc2)C2=C(CC(c3ccccc3)CC2=O)N1 (centres undefined)	none
COC(=O)c1ccc(C(=O)OC)c(NC(=O)Nc2ccc(F)cc2)c1	none
CSc1nc(C)nc(N/C=C(\C#N)S(=O)(=O)c2ccc(C)cc2)n1	none
Cn1cccc1CNCC(O)C(F)(F)F (centres undefined)	none
FC(F)(F)c1cc(C(F)(F)F)n2ncc(-c3nc(-c4ccc(Cl)cc4)cs3)c2n1	none
O=C(c1cccs1)n1ccc(-c2ccc(C#Cc3ccccc3)cc2)n1	none
O=C(Nc1cccnc1)C1CC(c2cccc(Br)c2)=NO1 (centres undefined)	none
O=c1c(-c2ccccc2)coc2c(CN3CCCCC3)c(O)ccc12	none
Clc1ccc(SCc2nsc(Sc3ccc(Cl)cc3)n2)cc1	none
CCCCCNc1nc(CCCC)c2c(c1C#N)CC(C)(C)OC2	none
Cn1ccnc1SCC(=O)Nc1nc(-c2ccc(F)cc2)cs1	none
COc1ccc(/C=C/c2nc(-c3ccc(Br)cc3)no2)cc1OC	none
COC(=O)c1cc2cc(OC)ccc2[nH]1	none
O=C(Nc1ccc2c(c1)OCO2)c1cc2n(n1)C(C(F)(F)F)CC(c1ccco1)N2 (centres undefined)	none
CCOC(=O)C1C(=O)C=C(c2cccs2)CC1c1ccc(OC)c(OC)c1Cl (centres undefined)	none
COc1cc2ncnc(N3CCCC3)c2cc1OC	none
Cc1cc(C)c(S(=O)(=O)Nc2ccc(Br)c3cccnc23)c(C)c1	none
COc1ccc(Nc2nc3ccccc3c(=O)s2)cc1	none
COc1ccc(C2C(C(=O)c3cccs3)=C(O)C(=O)N2CCCN(C)C)cc1 (centres undefined)	none
COC(=O)c1c(NC(=O)C2COc3ccccc3O2)sc2c1CCCC2 (centres undefined)	none
O=C1CC(=O)CC(c2ccc(Cl)cc2Cl)C1	none
CCOC(=O)C1=C(C)NC2=C(C(=O)CCC2)C1c1cc(OC)c(OC)cc1Br (centres undefined)	none
CCOC(=O)c1cc2ccccc2c(=O)s1	none
CCOc1ccc(C(=O)Cn2c(C)[n+](C)c3ccccc32)cc1	none
COc1ccc(NC2c3cccc4cccc(c34)C2NS(=O)(=O)c2ccc(Cl)cc2)cc1 (centres undefined)	none
Cc1ccc(S(=O)(=O)N2CCC(N)=N2)cc1	none
COc1cccc(C(=O)CC2(O)C(=O)N(CCc3ccccc3)c3ccc(Br)cc32)c1 (centres undefined)	none
CC(CO)(CO)NC(=S)Nc1ccc(F)cc1	Dicer processing 5.8
ONC=Nc1ccccc1Sc1nc2cc(Cl)ccc2s1	Dicer processing 3.1
COc1cc(C(=O)NNC(=O)c2cc(Cl)cc(Cl)c2)c(-n2c(C)ccc2C)cc1OC	none
Cc1ccc(OC(=O)c2ccc(Cl)cc2[N+](=O)[O-])c([N+](=O)[O-])c1	none
Cc1ccc(-c2nnc(NCc3ccccc3)c3ccccc23)cc1S(=O)(=O)NCCO	none
CC(=O)Cn1cnc2c(nnn2Cc2ccccc2Cl)c1=O	none
Cc1c2c(=O)[nH]ncc2c(-c2ccccc2)n1CCSCc1c(Cl)cccc1Cl	none
CC(C)Oc1cc(C(F)(F)F)nc2ccc(CSc3nc4ccccc4[nH]3)cc12	none
CCOC(CN(C(=O)c1ccc(C)cc1)c1ccc(F)cc1)OCC	Dicer processing 4.6
Cc1[nH]c2ccccc2c1C(=O)CSc1nnc(Cc2cccs2)n1C	Dicer processing 3.4
O=C1CCCc2nc3c(cc21)C(=O)CCC3	Dicer processing 4
C/C=C/CC(=O)Nc1nc(CC(=O)OCC)cs1	none
CCOC(=O)C1C2C=CC3(CN(Cc4ccc(C)cc4)C(=O)C13)O2 (centres undefined)	none
CCOC(=O)C1=C(C)NC2=C(C(=O)CC(c3ccc(OC)cc3)C2)C1c1ccc(OC)cc1 (centres undefined)	none
C=CCC1CC(=O)N(c2ccc(C)c(F)c2)C1=O (centres undefined)	none
CC1CN(C(C#N)c2c(F)cccc2Cl)CC(C)O1 (centres undefined)	none
COC(=O)c1cnc(NNS(=O)(=O)c2ccccc2)nc1C(F)(F)F	none
CCOC(=O)c1cnn(-c2ccccc2)c1NC(=O)CN1CCN(C)CC1	none
CC(C)Cc1ccc(C(C)C(=O)Nc2nn(C)c3ccccc23)cc1 (centres undefined)	none
COc1ccccc1NC(=O)NC(N)=O	none
COC(=O)/C(C#N)=C/c1cccc(Br)c1	Dicer processing 9.3
O=C(O)[C@@H]1CS[C@H](c2ccccc2)N1	none
CCOc1ccccc1C1C(C(=O)OC(C)C)=C(C)Nc2nnnn21 (centres undefined)	Dicer processing 4.49
O=C(NCC1CCCO1)C1CC(c2cccc(Br)c2)=NO1 (centres undefined)	none
CNc1ncnc(NNC(=O)Nc2ccc(Cl)cc2)c1[N+](=O)[O-]	Dicer processing 4.47
Cc1ccc(N(CC(O)CN(C)C)S(=O)(=O)c2ccc(C)cc2)cc1 (centres undefined)	none
CCCC12CN3CC(CCC)(CN(C1)C3c1ccc(O)cc1)C2=O (centres undefined)	none
CCCN(CCC)C1=C(C(=O)c2ccccc2)N(CC(N)=O)S(=O)(=O)c2ccccc21	Dicer processing 3.5
Nc1ccc2nc(-c3ccccc3)[nH]c2c1	none
C=C(c1ccccc1)c1ccc(OC)cc1	none
CCOC(=O)C1=C(C)NC2=C(C(=O)CC(c3ccccc3)C2)C1c1cccc(O)c1 (centres undefined)	none
O=C(O)CCC(=O)N1c2ccccc2NC2=C(C(=O)CC(c3ccccc3)C2)C1c1cccc(F)c1 (centres undefined)	none
CCOC(=O)c1sc(NC(=O)C2COc3ccccc3O2)c(C(=O)OCC)c1C (centres undefined)	Dicer processing 3.3
O=C(NCc1cccs1)c1cc2nc(-c3cccs3)cc(C(F)(F)F)n2n1	none
CC1CN=C(c2ccccc2)c2ccccc2C(=O)O1 (centres undefined)	none
COCc1cc(=O)[nH]c(-c2cccc(C)c2)n1	none
CCC(C)N1C(=O)N(C)C2NC(=O)NC21 (centres undefined)	none
CC1CN(Cc2c(O)ccc3c(=O)c(-c4ccccc4)coc23)CC(C)O1 (centres undefined)	none
COc1ccc(OC(=O)c2ccncc2)cc1	none
